In the supplement of paper PMC3545927:
Some of the results follow. How many sequences the whole screen found active is unknown.

B1: HC2020 (peptide)
chain: CAVCCCSMSYAGNASASA
B2: HC984 (peptide)
chain: CATCMSADLEAGNASASA
B3: HC225 (peptide)
chain: CAGFADLMGYAGNASASA
B4: HC210 (peptide)
chain: CASPRGSRPSAGNASASA
B5: FS-300 (peptide)
chain: CASPNRSRRHAGNASASA
B6: FS-945 (peptide)
chain: CAMSMRVRRHAGNASASA
B7: HC837 (peptide)
chain: CAGSVTVPHPAGNASASA
B8: HC520 (peptide)
chain: CAVVLLFLLLAGNASASA
B9: HC871 (peptide)
chain: CALDVSVIPTAGNASASA
B10: HC894 (peptide)
chain: CADPTFTIETAGNASASA
B11: HC1904 (peptide)
chain: CATTPCSGIWAGNASASA
B12: FS-1554 (peptide)
chain: CAPSRRQQRAAGNASASA
B13: FS-60 (peptide)
chain: CALWGRTRRLAGNASASA
B14: HC971 (peptide)
chain: CAPTPLLYRLAGNASASA
B15: FS-1054 (peptide)
chain: CAPSCRYRRLAGNASASA
B16: HC1137 (peptide)
chain: CAVTQLLRRLAGNASASA
B17: FS-1555 (peptide)
chain: CAPSRRTRRLAGNASASA
B18: HC1705 (peptide)
chain: CAMELCSQHLAGNASASA
B19: HC18 (peptide)
chain: CAMEENSQHLAGNASASA
B20: HC355 (peptide)
chain: CAGGSAGHTVAGNASASA
B21: HC1999 (peptide)
chain: CAPVCCSMSYAGNASASA
B22: HC1156 (peptide)
chain: CAFKTWLKAKAGNASASA
B23: FS-623 (peptide)
chain: CAQSLRCRRCAGNASASA
B24: HC1550 (peptide)
chain: CADLELITSCAGNASASA
B25: FS-503 (peptide)
chain: CASQLRYRRCAGNASASA
B26: FS-1014 (peptide)
chain: CAIPDRLRKCAGNASASA
B27: HC1586 (peptide)
chain: CASVLIARDQAGNASASA
B28: FS-986 (peptide)
chain: CADPQRSRRCAGNASASA
B29: FS-1558 (peptide)
chain: CAQVMRRRRCAGNASASA
B30: FS-989 (peptide)
chain: CAEHHRSRRCAGNASASA
B31: FS-498 (peptide)
chain: CASGARRRRCAGNASASA
B32: HC1787 (peptide)
chain: CAFEMEECSQAGNASASA
B33: HC2397 (peptide)
chain: CAEVPCHRSSAGNASASA
B34: FS-1616 (peptide)
chain: CASTGYPKRSAGNASASA
B35: HC2353 (peptide)
chain: CAEVRCHRPSAGNASASA
B36: FS-1168 (peptide)
chain: CASTGRVGRSAGNASASA
B37: FS-617 (peptide)
chain: CALYSRVGRSAGNASASA
B38: FS-1281 (peptide)
chain: CASHSREGRSAGNASASA
B39: FS-766 (peptide)
chain: CAEVRRVGRSAGNASASA
B40: HC2360 (peptide)
chain: CAEVCCHRPSAGNASASA
B41: NG8 (peptide)
chain: CAAIFQGPIDAGNASASA
B42: HC1761 (peptide)
chain: CAMEECSQNLAGNASASA
B43: HC2460 (peptide)
chain: CAECEVPCHRAGNASASA

Target: furin, P09958
Test: furin cleavage Z-score vs untreated control; higher = more cleavage, active = 3.5 or more, inactive = 1 or less, 8 variable residues between constant flanks
Procedure: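 Multiplexed peptide-cDNA fusion cleavage assay. 8-mer variable peptides flanked by constant Cys-Ala (N-term) and Ala-Gly-Asn-Ala-Ser-Ala-Ser-Ala (C-term) and conjugated to a cDNA oligonucleotide were bead-immobilised via the N-terminus. They were treated with purified furin at a 1:10 enzyme:substrate ratio in 50 mM HEPES pH 7.5, 1 mM CaCl2, 100 mM NaCl for 7.5, 15 or 30 min. Released cDNA was counted by next-generation sequencing, and log counts versus no-furin controls were lowess-adjusted and converted to robust Z-scores.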

Chain of furin, P09958 (P09958 whole entry): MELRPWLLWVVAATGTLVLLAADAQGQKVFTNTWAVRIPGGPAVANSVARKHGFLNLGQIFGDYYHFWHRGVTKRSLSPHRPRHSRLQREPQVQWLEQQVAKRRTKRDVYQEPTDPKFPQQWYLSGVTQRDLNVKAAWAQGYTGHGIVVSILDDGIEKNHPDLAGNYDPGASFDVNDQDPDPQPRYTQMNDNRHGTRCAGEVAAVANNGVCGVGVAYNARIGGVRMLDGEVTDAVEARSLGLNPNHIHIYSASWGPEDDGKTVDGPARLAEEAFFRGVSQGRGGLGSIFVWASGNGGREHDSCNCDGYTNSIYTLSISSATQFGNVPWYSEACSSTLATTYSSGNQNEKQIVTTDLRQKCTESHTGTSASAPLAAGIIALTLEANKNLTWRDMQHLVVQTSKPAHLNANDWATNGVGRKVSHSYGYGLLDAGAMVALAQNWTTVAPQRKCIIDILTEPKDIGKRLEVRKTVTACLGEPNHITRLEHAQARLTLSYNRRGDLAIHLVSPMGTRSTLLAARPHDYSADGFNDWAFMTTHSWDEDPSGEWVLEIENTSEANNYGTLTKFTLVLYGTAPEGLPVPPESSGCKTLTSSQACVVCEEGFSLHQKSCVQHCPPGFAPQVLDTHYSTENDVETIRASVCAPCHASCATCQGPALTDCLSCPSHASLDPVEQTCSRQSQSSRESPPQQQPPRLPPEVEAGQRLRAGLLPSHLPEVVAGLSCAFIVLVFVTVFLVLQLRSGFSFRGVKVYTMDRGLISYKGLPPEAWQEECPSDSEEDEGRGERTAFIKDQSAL

Row | Sequence | furin cleavage Z-score (7.5 min) | furin cleavage Z-score (15 min) | furin cleavage Z-score (30 min)
1 | B1 | 0.181 (inactive) | 1.69 | 1.02
2 | B2 | 0.644 (inactive) | 0.775 (inactive) | 1.54
3 | B3 | -1.18 (inactive) | -0.646 (inactive) | -1.14 (inactive)
4 | B4 | 0.189 (inactive) | 0.149 (inactive) | -0.107 (inactive)
5 | B5 | 9.77 (active) | 10.7 (active) | 7.23 (active)
6 | B6 | 10 (active) | 10.3 (active) | 7.98 (active)
7 | B7 | 0.881 (inactive) | 0.63 (inactive) | 0.486 (inactive)
8 | B8 | -0.794 (inactive) | -0.656 (inactive) | -1.88 (inactive)
9 | B9 | -2.6 (inactive) | -1.18 (inactive) | -0.758 (inactive)
10 | B10 | -0.863 (inactive) | -0.464 (inactive) | -0.935 (inactive)
11 | B11 | -0.536 (inactive) | 0.611 (inactive) | -1.36 (inactive)
12 | B12 | 9.53 (active) | 8.72 (active) | 7.58 (active)
13 | B13 | 1.66 | 4.15 (active) | 3.16
14 | B14 | -0.296 (inactive) | 0.704 (inactive) | 0.366 (inactive)
15 | B15 | 4.67 (active) | 7.06 (active) | 7.38 (active)
16 | B16 | 0.0354 (inactive) | -1.42 (inactive) | -1.96 (inactive)
17 | B17 | 7.98 (active) | 11.7 (active) | 8.56 (active)
18 | B18 | 2.69 | 0.76 (inactive) | 2.04
19 | B19 | 0.787 (inactive) | 0.956 (inactive) | 2.04
20 | B20 | 0.866 (inactive) | -0.487 (inactive) | 0.0302 (inactive)
21 | B21 | 0.302 (inactive) | -0.969 (inactive) | 1.74
22 | B22 | -0.496 (inactive) | -0.829 (inactive) | -0.782 (inactive)

Row | Sequence | furin cleavage Z-score (7.5 min) | furin cleavage Z-score (15 min) | furin cleavage Z-score (30 min)
23 | B23 | -0.625 (inactive) | -0.00103 (inactive) | -0.127 (inactive)
24 | B24 | 0.66 (inactive) | -0.229 (inactive) | 0.498 (inactive)
25 | B25 | 5.96 (active) | 7.81 (active) | 5.84 (active)
26 | B26 | -0.934 (inactive) | -0.376 (inactive) | -0.995 (inactive)
27 | B27 | 0.606 (inactive) | 0.779 (inactive) | -0.441 (inactive)
28 | B28 | 0.928 (inactive) | 0.649 (inactive) | 1.13
29 | B29 | 7.16 (active) | 5.85 (active) | 4.82 (active)
30 | B30 | 2.96 | 3.54 (active) | 3.96 (active)
31 | B31 | 0.58 (inactive) | 0.416 (inactive) | 0.773 (inactive)
32 | B32 | -0.0244 (inactive) | -1.03 (inactive) | 0.747 (inactive)
33 | B33 | 0.159 (inactive) | 1.25 | 1.43
34 | B34 | 0.639 (inactive) | -0.301 (inactive) | -0.705 (inactive)
35 | B35 | 1.89 | 0.104 (inactive) | -0.327 (inactive)
36 | B36 | 4.32 (active) | 6.64 (active) | 7 (active)
37 | B37 | 8 (active) | 8.87 (active) | 7.73 (active)
38 | B38 | 2.57 | 1.17 | 3.76 (active)
39 | B39 | 5.5 (active) | 6.28 (active) | 4.53 (active)
40 | B40 | 0.494 (inactive) | 0.659 (inactive) | -0.0079 (inactive)
41 | B41 | -1.22 (inactive) | 0.323 (inactive) | -1.13 (inactive)
42 | B42 | -0.233 (inactive) | 0.845 (inactive) | 0.876 (inactive)
43 | B43 | 1.55 | -0.187 (inactive) | 2.66
